Laboratory results from PubChem BioAssay AID2391 (Southern Research Specialized Biocontainment Screening …, 2010).
Hit rate of the full screen: of about 310,000 compounds, about 410 (0.13%) were called active. About 2% were inconclusive and are not listed. The rule behind the calls is not given here. Only a sample is shown. Measured potencies and affinities stand elsewhere.

test: RSV antiviral activity via CPE protection, HEp-2 cells, primary 10 µM value included (AID 2391); details: RSV-induced CPE inhibition, at 10 µM, hits give high values

CPE inhibition, inactive:
O=C1N=C(N2CCOCC2)S/C1=C\c1ccc(OS(=O)(=O)c2ccccc2)cc1 0.11%
CN1CCN(C2=NC(=O)/C(=C/c3ccccc3OS(=O)(=O)c3ccccc3)S2)CC1 1.12%
CC(=O)N1c2ccccc2N(Cc2ccc(C)cc2C)C(=O)C1(C)C 5.65%
Cc1cc(C)nc(NC(=O)c2c(F)c(F)c(F)c(C(=O)Nc3cc(C)cc(C)n3)c2F)c1 -2.23%
CCn1cc(C(=O)NCc2ccco2)c(=O)c2cc(F)c(N3CCN(C(=O)c4ccco4)CC3)cc21 0.76%
CCC(=O)N1CCN(c2cc3c(cc2F)c(=O)c(C(=O)O)cn3CC)CC1 0.7%
CCn1cc(C(=O)O)c(=O)c2cc(F)c(N3CCN(C(=S)NC(=O)c4ccccc4)CC3)cc21 -1.03%
CCn1cc(C(=O)NCc2ccncc2)c(=O)c2cc(F)c(N3CCN(C(=O)c4ccco4)CC3)cc21 4.28%
COc1ccccc1C1CCCN1Cc1nc(-c2cc3c(cc2Cl)OCO3)oc1C (centres undefined) 1.45%
CCOc1ccccc1-c1nc(CN2CCCC2c2nccs2)c(C)o1 (centres undefined) 5.15%
COCc1ccc(CN2CCCC(CO)(Cc3ccccc3C)C2)o1 (centres undefined) -0.94%
CCOC(=O)c1cnc(Cc2ccccc2)[nH]c1=O 1.25%
N#Cc1nc(COc2ccccc2Cl)oc1N1CCCC1 40.5%
Cc1c(C(=O)O)oc2ccc3c(c12)C(O)CC(C)(C)O3 (centres undefined) 1.72%
CN(CC(=O)Nc1ccccc1Cl)C(=O)c1cc(C2CC2)nn1-c1ccccc1 1.34%
CCc1ccccc1NC(=O)CN(C)C(=O)c1cc(C2CC2)nn1-c1ccccc1 0.49%
O=C(O)c1cc(C2CC2)nn1-c1ccccc1 -0.32%
CCc1ccccc1NC(=O)CNC(=O)c1cc(C2CC2)nn1-c1ccccc1 -0.83%
CCN(CC(=O)Nc1c(F)cccc1F)C(=O)C1CCN(C(=O)Nc2ccccc2)CC1 0.36%
O=C(NC1CCCC1)C1CC(=O)N(c2ccccc2)C1 (centres undefined) 1.22%
CS(=O)(=O)c1ccc(C(=O)OCC(=O)Nc2cccc(S(=O)(=O)N3CCCC3)c2)cc1 1.77%
O=C(CSc1nccn(-c2ccc(Br)cc2)c1=O)Nc1ccccc1F 0.04%
CSc1nc(Oc2ccc(C)cc2)cc(C(F)(F)F)n1 0.19%
CCNC(=S)N1CCN(c2nc(-c3ccc(F)cc3)cs2)CC1 2.45%
O=C(c1ccc(-c2ccccc2Cl)o1)N1CCN(S(=O)(=O)c2cccs2)CC1 0.24%
CCOC(=O)[C@H]1[C@H]2COc3cc(OC)ccc3[C@@H]2N2C(=O)CN(Cc3ccc(OC)cc3)C(=O)[C@@]12C 2.03%
COc1ccc(NC(=S)NCCN2CCC(C)CC2)cc1Cl -1.89%
CC(C)OCCCNC(=O)c1ccc2c(c1)NC(=O)c1ccccc1S2 3.89%
COc1ccc(C(=O)c2coc3ccc(OC(C)=O)cc23)cc1 4.53%
COc1ccc2occ(C(C)=O)c2c1 0.49%
CN1C=C(C(F)(F)F)C=C/C1=C(\C#N)c1nnc2n1CCCCC2 1.8%
COc1ccc(C2CCCN2C(=O)Nc2ccccc2)cc1OC (centres undefined) 2.18%
COc1ccc(CNC(=O)CCCn2nc(C)n3ccnc3c2=O)cc1 1%
C=Cn1cc[n+](CC(=O)c2cccs2)c1 0.58%
COc1ccc2[nH]cc(C(=O)CN3CCCCC3)c2c1 -0.42%
COc1ccc2[nH]cc(C(=O)CN3CCC(C)CC3)c2c1 0.91%
O=C1CCCN1c1ccc(C(=O)N(Cc2nnc(-c3ccc(Cl)cc3)o2)C2CC2)cc1 1.99%
O=C(c1ccc(Cl)c(S(=O)(=O)N2CCOCC2)c1)N(Cc1nnc(-c2ccccc2Cl)o1)C1CC1 14.6%
CC(C)CCOC(=O)C(C)Sc1n[nH]c(=O)[nH]c1=O (centres undefined) 8.79%
Cc1cc(O)c(NC(=S)NC(=O)c2ccc(-c3ccc(Cl)cc3)o2)cc1C 11.3%
COC(=O)c1ccccc1NC(=O)c1ccc(-c2ccc(Br)cc2)o1 4.75%
O=C(O)c1ccc(NC(=S)NC(=O)c2ccc(-c3ccc(Br)cc3)o2)cc1 10.7%
Cc1ccc(NC(=S)NC(=O)c2ccc(-c3ccc(Cl)cc3)o2)c(O)c1 1.42%
O=C(NC(=S)Nc1ccccc1O)c1ccc(-c2ccc(Cl)cc2)o1 -1.25%
Cc1c(NC(=S)NC(=O)c2ccc(-c3ccc(Cl)cc3)o2)cccc1C(=O)O 53.5%
O=C(N/C(=C/c1cccc([N+](=O)[O-])c1)C(=O)N1CCCCC1)c1ccco1 -0.57%
Cc1ccc(S(=O)(=O)NC(C)(C)CN2CCNCC2)cc1 -0.5%
O=C(CCCCCN1C(=O)c2cccc3cccc(c23)C1=O)N1CCOCC1 2.04%
CCCc1c(NC(=O)Nc2ccc(F)cc2)cnn1-c1ccc(Cl)cc1 4.89%
CCCc1c(C(=O)Nc2ccc(F)cc2)cnn1-c1ccccc1 3.97%
O=C(c1ccco1)N1CCN(c2ccccc2F)CC1 0.67%
CNC(=O)N1c2ccccc2C=Cc2ccccc21 0.96%
CCN(CC)C(=O)N1c2ccccc2Sc2ccccc21 11.5%
COc1cc(NC(=S)NC(=O)c2c(OC)cccc2OC)ccc1NC(=O)c1cccs1 2.67%
COc1cc(NC(=S)NC(=O)c2cc(C)cc(C)c2)ccc1NC(=O)c1cccs1 7.54%
Cc1ccc(NC(=O)c2cccs2)cc1NC(=O)c1ccccc1Cl 2.07%
COc1cccc(C(=O)Nc2cc(NC(=O)c3cccs3)ccc2C)c1 10.5%
CCCCN(C)CCNC(=O)c1cn(C)c(=O)c2c1c1ccccc1n2C 1.07%
COc1ccc(OC)c(C2C(C#N)=C(N)N(N(C)C)C3=C2C(=O)CC(C)(C)C3)c1 (centres undefined) 1.69%
Nc1ccc2nc(SCC(=O)N3CCOCC3)sc2c1 0.05%
CCN(CC)CCNC(=O)c1ccc(NC(=O)Cc2ccccc2F)cc1 -0.24%
COc1ccc(Cl)cc1NC(=O)NCc1cccnc1 2.51%
Nc1nnnn1/N=C/c1ccc(Br)cc1 7.9%
Nc1nnnn1/N=C/c1ccc(F)cc1 1.72%
O=C(COc1ccccc1[N+](=O)[O-])OCCCOC(=O)COc1ccccc1[N+](=O)[O-] 0.68%
CCN1/C(=C2\C(=O)N(C)C(=S)N2c2ccccc2)C=Cc2ccccc21 1.96%
CC1(C)Cc2cccc(OCC(=O)Nc3nccs3)c2O1 1.37%
CC1(C)Cc2cccc(OCC(=O)Nc3cccnc3)c2O1 0.28%
COc1ccc(C)cc1Nc1n[n+](-c2ccccc2)c(-c2cc(OC)c(OC)cc2Br)s1 13.7%
COC(=O)c1cc(NS(=O)(=O)c2ccc(NCc3cccnc3)c([N+](=O)[O-])c2)cc(C(=O)OC)c1 1.44%
COc1ccccc1NC(=O)N1CCN(c2ccc3nnc(-c4ccc(F)cc4)n3n2)CC1 20.8%
CCSc1ccccc1C(=O)N1CCC2(CC1)CC(=O)c1ccccc1O2 2.51%
COc1cccc(NC(=O)COc2cccc3c2CCNC3=O)c1 -2.16%
Cc1ccccc1NC(=O)COc1cccc2c1CCNC2=O -2.82%
CCOC(=O)NC(Nc1ccc(C)cn1)(C(F)(F)F)C(F)(F)F 0.51%
Cc1cccc(C(=O)NC2CCN(CC(=O)N3CCOCC3)CC2)c1 0.56%
O=C(c1ccc(Br)o1)N1CCN(c2ccc3nnc(-c4ccc(F)cc4)n3n2)CC1 1.21%
c1ccc(-c2nnc3ccc(N4CCCC4)nn23)cc1 13.9%
COc1cc(F)ccc1CN1CCC(n2nccc2NC(=O)C2CCOC2)CC1 (centres undefined) -1%
Cc1cc(C(=O)Cn2nnc3ccccc3c2=O)c(C)n1-c1c(C)n(C)n(-c2ccccc2)c1=O 2.35%
COc1ccc(-n2c(C)cc(C(=O)Cn3nnc4ccccc4c3=O)c2C)cc1 2.15%
CN(C)c1ccc(CN(CC2CCCO2)C(=O)c2cccs2)cc1 (centres undefined) -0.5%
Cn1c(=O)c2c(n(Cc3ccccc3)c1=O)NC(=O)C2CC(=O)O (centres undefined) 0.62%
Cc1ccccc1OCCC(=O)Nc1ccc2c(C)cc(=O)oc2c1 1.79%
CCC(C)n1c(SCC(=O)Nc2ccccc2C(F)(F)F)nc2ccsc2c1=O (centres undefined) 13.6%
COCCN(C(=O)C(C)C)c1nnc(-c2ccc(C)cc2)s1 1.29%
COCCN(C(=O)C1CC1)c1nnc(-c2cccc(C)c2)s1 14%
C=CCc1cccc(/C=N/NC(=O)c2ccccc2OC)c1O 4.29%
O=C(O)c1ccccc1Nc1ccccc1 2.02%
O=C(O)c1cc([N+](=O)[O-])ccc1Nc1ccccc1 2.12%
O=C(O)c1ccccc1Nc1ccccc1C(=O)O 0.65%
COc1ccc(Nc2ccccc2C(=O)O)cc1 -0.36%
O=C(NCCOc1ccccc1Cl)c1ncn[nH]1 0.27%
CSc1ccc(S(=O)(=O)NCCSC(C)(C)C)cc1 -1.64%
